Measurements: PubChem BioAssay AID1851 (National Center for Advancing Translational Sciences (NCATS), 2009)
Out of some 16,000 compounds screened, about 2,600 (16%) were called active. About 20% were inconclusive and are not listed. Calls follow the shape of the dose curve; as a rule, active = well fitted curve in the direction sought with a large enough effect; inconclusive = small, poorly fitted or top-dose-only effect, or effect the other way; inactive = no such curve, though single readings can be large or run the other way. A selection follows.
% is scaled to controls: 0 for no effect and ±100 for the full control effect.

These compounds were tested against Cytochrome P450 2D6 (Homo sapiens) (UniProt P10635) (assay: Cytochrome panel assay with activity outcomes). Settings: recombinant CYP, pro-luciferin dealkylation, luminescence, p450-cyp2d6; series mostly up to 57.1 µM; activity, negative = inhibition: at the top concentration.
Chain of Cytochrome P450 2D6 (Homo sapiens) (P10635 whole entry, looked up): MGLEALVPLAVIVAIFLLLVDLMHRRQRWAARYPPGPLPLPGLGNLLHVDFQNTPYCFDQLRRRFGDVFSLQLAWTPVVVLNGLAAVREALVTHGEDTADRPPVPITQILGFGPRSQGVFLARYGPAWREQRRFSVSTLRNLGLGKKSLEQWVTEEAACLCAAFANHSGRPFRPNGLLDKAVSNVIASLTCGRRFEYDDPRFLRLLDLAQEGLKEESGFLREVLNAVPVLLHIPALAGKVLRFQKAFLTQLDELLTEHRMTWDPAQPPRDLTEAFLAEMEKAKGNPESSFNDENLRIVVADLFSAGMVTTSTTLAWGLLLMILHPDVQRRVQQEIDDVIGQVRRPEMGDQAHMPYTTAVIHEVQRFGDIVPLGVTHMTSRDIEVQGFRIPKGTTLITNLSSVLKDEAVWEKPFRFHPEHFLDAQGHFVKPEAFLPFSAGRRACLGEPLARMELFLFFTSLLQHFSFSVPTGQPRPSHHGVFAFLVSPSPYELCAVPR
CCN1CCN(S(=O)(=O)c2ccc(Cl)c(C(=O)Nc3nnc(CC(C)C)s3)c2)CC1 was tested, and the “activity, negative = inhibition” value was -26.9% (inactive).
For O=C(NCCc1ccccc1)C(=O)NN=C1CCCC1, the “activity, negative = inhibition” value was -4.67% (inactive).
In the case of Cc1[nH]c(N)nc(=S)c1CCCNc1ccccc1, the activity, negative = inhibition was -8.46% [at 11.4 µM] (inactive).
For CN1CCN(NC(=O)c2ccccc2F)CC1, the “activity, negative = inhibition” value was 9.96% (inactive).
CCOC(=O)CCN1C(=O)[C@H]2[C@H]3[C@H](O)[C@H](O)C/C(=N/OC/C=C(\C)CCC=C(C)C)[C@@H]3CC[C@@H]2C1=O was tested, and the “activity, negative = inhibition” value was 0.883% [at 11.4 µM] (inactive).
COc1ccc2[nH]cc(CCNc3cc(-c4ccccc4OC)ncn3)c2c1 was tested, and the AC50 was 12.6 µM (active).
In the case of N#Cc1ccc(CN2CCCC3(CCN(S(=O)(=O)c4ccccc4)CC3)C2)cc1, the AC50 was 0.631 µM (active).
For Cc1cc(/C=C2\SC(=S)NC2=O)c(C)n1C, the “activity, negative = inhibition” value was -6.16% (inactive).
In the case of Cc1cccc(-n2cnc(C(=O)NC3CCCCCC3)c2)n1, the “activity, negative = inhibition” value was 2.81% (inactive).
Cc1ccc2nc(C3CCCN(C(=S)Nc4ccccc4C)C3)[nH]c2c1 (stereo not given) was tested, and the AC50 was 2 µM (active).
For O=c1c(-c2cccc(F)c2)nc2cncnc2n1C1CC1, the “activity, negative = inhibition” value was -4.2% (inactive).
In the case of CN1CCN(c2ncc3nc(-c4cccs4)c(=O)n(-c4ccccc4)c3n2)CC1, the “activity, negative = inhibition” value was 0.142% (inactive).
CC(=O)NCCNc1nc(-c2ccccc2Cl)nc2ccccc12 was tested, and the AC50 was 12.6 µM (active).
O=C(CC(=O)N/N=C\c1c(Cl)cccc1Cl)NCc1ccccc1 was tested, and the “activity, negative = inhibition” value was -29.6% (inactive).
For Cc1nc2cncnc2n(C2CC2)c1=O, the “activity, negative = inhibition” value was -3.46% (inactive).
For CC(=O)c1c(N=CN(C)C)nc(C)nc1-c1ccccc1, the AC50 was “inactive”.
For CC(=O)Nc1ccc(S(=O)(=O)NCC2CCC(C(=O)N3CCN(c4ccccn4)CC3)CC2)cc1 (stereo not given), the “activity, negative = inhibition” value was -15.8% (inactive).
In the case of N#CCCn1c(=O)c(-c2ccc(Cl)cc2)nc2cnc(Oc3cccc(Cl)c3)nc21, the “activity, negative = inhibition” value was 8.48% (inactive).
In the case of CN1CCN(c2ncncc2-c2ccc(C(=O)N(C)C)cc2)CC1, the AC50 was 0.251 µM (active).
O=C(NC1CCCCC1)C(c1cccs1)N(Cc1cccs1)C(=O)c1ccco1 (stereo not given) was tested, and the AC50 was 17.8 µM (active).
For COC(=O)Cn1c(=O)c2c(nc(Br)n2Cc2ccccc2Cl)n(C)c1=O, the “activity, negative = inhibition” value was -4.28% (inactive).
For COc1cc(/C=N/O)cc(Br)c1OCc1cccc(Cl)c1, the “activity, negative = inhibition” value was -27.4% (inactive).
For Cc1cccc(CCNc2nc3ccccc3n3nnnc23)c1, the “activity, negative = inhibition” value was -2.97% (inactive).
For O=C(O)/C=C\C(=O)N1Cc2cc3ccccc3nc2C1, the activity, negative = inhibition was -1.33% [at 11.4 µM] (inactive).
With Cc1ccccc1NC1=C(C(=O)c2ccccc2)N(C)S(=O)(=O)c2ccccc21 the “activity, negative = inhibition” value was -1.01% (inactive).
With CCNC(=S)N1CCC(NC(=O)C2CCCCC2)CC1 the “activity, negative = inhibition” value was 0.685% (inactive).
O=C(NCc1n[nH]c(=S)n1-c1ccccc1)c1ccc(S(=O)(=O)N2CCOCC2)cc1 was tested, and the “activity, negative = inhibition” value was 14.4% (inactive).
For COc1cccc(Nc2ncc3nc(-c4ccc(F)cc4)c(=O)n(CCC#N)c3n2)c1, the “activity, negative = inhibition” value was -3.04% (inactive).
With O=C(c1cccc(F)c1)N1CCC2(CCCN(Cc3ccncc3)C2)CC1 the AC50 was 7.94 µM (active).
Cc1ccc(Cn2nc(C)c(NC(=O)c3cc(-c4ccco4)on3)c2C)cc1 was tested, and the “activity, negative = inhibition” value was -3.05% (inactive).
For CCCCC1(C)OC(=O)C(=Cc2ccc(N(CC)CC)cc2)C(=O)O1 (stereo not given), the “activity, negative = inhibition” value was -9.12% (inactive).
For Cn1c(=N)c(S(=O)(=O)c2ccc(F)cc2)cc2c(=O)n3ccccc3nc21, the AC50 was 3.16 µM (active).
For O=C(O)c1cccc(N2CCCC2=O)c1, the AC50 was 0.251 µM (active).
In the case of COc1cc(-c2ccc(N=Nc3ccc4c(S(=O)(=O)O)cc(S(=O)(=O)O)c(N)c4c3O)c(OC)c2)ccc1N=Nc1ccc2c(S(=O)(=O)O)cc(S(=O)(=O)O)c(N)c2c1O, the activity, negative = inhibition was -16.2% [at 25.6 µM] (inactive).
COCC(=O)N1CCC2(CCCN(c3ccncc3)C2)CC1 was tested, and the “activity, negative = inhibition” value was -15.3% (inactive).
For O=C1C2CCC(C(O)C2)N1Cc1ccccc1 (stereo not given), the “activity, negative = inhibition” value was -23.9% (inactive).
For CC1(C)OC(=O)N(Cc2ccco2)C1(C)O (stereo not given), the “activity, negative = inhibition” value was 0.289% (inactive).
In the case of CNc1nc(-c2cccc(NS(C)(=O)=O)c2)nc2ccccc12, the “activity, negative = inhibition” value was -8.43% (inactive).
With COc1ccccc1CNC(=O)CCCn1c(=O)c2ccccc2n(CC(=O)NC2CCCC2)c1=O the “activity, negative = inhibition” value was -29.3% (inactive).
For CO[C@@H]1COC(=O)[C@H]2CCCN2C(=O)[C@@H](C)COC(=O)CCC[C@H]1C, the activity, negative = inhibition was 12% [at 11.4 µM] (inactive).
With CCNc1ncc2nc(CCc3ccccc3)c(=O)n(CCOC)c2n1 the AC50 was 0.398 µM (active).
C[N+](C)(N)Cc1csc(-c2ccc(Cl)cc2)n1 was tested, and the activity, negative = inhibition was -18.9% [at 11.4 µM] (inactive).
In the case of COCC(=O)N1CCC2(CC1)CCN(c1cccc(-c3ccccc3)c1)CC2, the “activity, negative = inhibition” value was -17.3% (inactive).
With CC(C)c1nnc(NC(=O)CCC(=O)N2CCN(c3ccccn3)CC2)s1 the “activity, negative = inhibition” value was 19.7% (inactive).
For CC1CCN(CCCCOc2ccccc2[N+](=O)[O-])CC1, the AC50 was 0.251 µM (active).
With COc1ncc2nc(C)c(=O)n(-c3ccccc3)c2n1 the “activity, negative = inhibition” value was -4.68% (inactive).
For Cc1ccc(-n2c(=O)[nH]cc(C(=O)N3CCc4ccccc43)c2=O)cc1, the “activity, negative = inhibition” value was 3.82% (inactive).
In the case of Cc1cccc(N2CCN(c3ccc(NC(=O)/C=C(/C(=O)O)c4ccccc4)cc3)CC2)c1, the “activity, negative = inhibition” value was 4.26% (inactive).
In the case of Cc1nn(Cc2c(F)c(F)c(F)c(F)c2F)c(C)c1NC(=O)c1cccc(COc2ccc(Cl)cc2)c1, the “activity, negative = inhibition” value was -24.2% (inactive).
With Cc1cnn(CCC(=O)NNC(=S)Nc2ccc(F)cc2)c1 the “activity, negative = inhibition” value was 3.17% (inactive).
In the case of [O-][n+]1c(CN2CCCCC2)nc2cccc3c2c1-c1ccccc1-3, the activity, negative = inhibition was -13.1% [at 11.4 µM] (inactive).
With CC(C)C(NS(=O)(=O)c1cccs1)C(=O)NCCN1CCN(c2ccccc2)CC1 (stereo not given) the AC50 was 14.1 µM (active).
With CCCC(=O)N1CCN(c2ccc(NC(=O)c3ccc(OCC)c([N+](=O)[O-])c3)cc2)CC1 the “activity, negative = inhibition” value was 23.3% (inactive).
O=C(c1cc(-c2ccco2)on1)N1CCOCC1 was tested, and the “activity, negative = inhibition” value was -7.84% (inactive).
In the case of NS(=O)(=O)c1ccc(NS(=O)(=O)c2ccc(NC(=O)c3ccc(-c4ccccc4)cc3)cc2)cc1, the “activity, negative = inhibition” value was 6.6% (inactive).
With O=C(N/N=C/c1ccc(OCc2ccccc2)cc1)c1cccs1 the “activity, negative = inhibition” value was -1.86% (inactive).
COc1ccc(N2CCN(CCNC(=O)c3c(C)cc(=O)oc3C)CC2)cc1 was tested, and the “activity, negative = inhibition” value was 2.34% (inactive).
In the case of CCc1ccc(N2C(=O)c3ccc4c5c(ccc(c35)C2=O)CC4)cc1, the “activity, negative = inhibition” value was -7.44% (inactive).
With CCOC(=O)[C@]1(CC(=O)O)CCCC1=O the activity, negative = inhibition was -6.09% [at 11.4 µM] (inactive).
In the case of C/C(=N/O)[C@@H]1C[C@H](CC(=O)O)C1(C)C, the activity, negative = inhibition was -1.22% [at 11.4 µM] (inactive).
With CN(C)c1ccc(/C=N\NC(=O)c2cnc3ccccc3c2)cc1 the activity, negative = inhibition was 5.04% [at 11.4 µM] (inactive).
For Cc1nc2cnc(N3CCN(C)CC3)nc2n(Cc2ccc(F)cc2)c1=O, the “activity, negative = inhibition” value was -5.66% (inactive).
[O-][N+](CCO)(CCO)c1ncnc2nc[nH]c12 was tested, and the activity, negative = inhibition was -0.262% [at 11.4 µM] (inactive).
COC(=O)[C@H](C)NC(=O)[C@@H](C)CO was tested, and the activity, negative = inhibition was -0.424% [at 11.4 µM] (inactive).
For O=C1[C@H]2[C@H]3[C@H](O)[C@H](O)C/C(=N/OCc4ccccc4)[C@H]3CC[C@@H]2C(=O)N1Cc1ccc2c(c1)OCO2, the activity, negative = inhibition was -14.6% [at 11.4 µM] (inactive).
In the case of C[C@@H]1NCC[C@H](CC(=O)O)[C@H]1CC(=O)O, the “activity, negative = inhibition” value was 5.62% [at 11.4 µM] (inactive).
In the case of Cn1c(Oc2ccccc2)c(C=O)c2ccccc21, the “activity, negative = inhibition” value was -8.7% (inactive).
For CC(=O)c1c(C)[nH]c(C(=O)COc2ccc(C#N)cc2)c1C, the “activity, negative = inhibition” value was -9.11% (inactive).
With Cn1c(=O)c2c(ncn2CC(COCc2ccccc2Cl)OCc2ccccc2Cl)n(C)c1=O (stereo not given) the AC50 was 15.8 µM (active).
O=C(c1csnn1)N1CCC2(CC1)CCN(c1ccncc1)CC2 was tested, and the “activity, negative = inhibition” value was -18.6% (inactive).
In the case of COc1cccc(OCCCOc2ccccc2C(C)C)c1, the “activity, negative = inhibition” value was -22.8% (inactive).
In the case of NC(=O)CN1CCN(c2nc(-c3ccc(F)cc3)cs2)CC1, the “activity, negative = inhibition” value was -6.06% (inactive).
With O=C(CSc1nc2ccccc2s1)c1sc2sc3ccccc3[n+]2c1O the “activity, negative = inhibition” value was -14.5% [at 11.4 µM] (inactive).
CS(=O)(=O)N1N=C(c2ccc(Br)cc2)CC1c1ccc2c(c1)OCO2 (stereo not given) was tested, and the AC50 was 0.631 µM (active).
For COc1ccc(NC(=O)CN(C)S(=O)(=O)c2ccc(Cl)cc2)c([N+](=O)[O-])c1, the “activity, negative = inhibition” value was -19.3% (inactive).
For NN(CC(=O)O)CC(=O)O, the activity, negative = inhibition was -0.968% [at 11.4 µM] (inactive).
With COC(=O)C(NC(=O)c1ccccc1)=C1C=C(C)OC(C)=C1 the “activity, negative = inhibition” value was 29.6% (inactive).
In the case of CNc1csc(C)c(C)c1=O, the “activity, negative = inhibition” value was 5.1% (inactive).
With CC1CN(C(NC(=O)C(C)(C)C)C(Cl)(Cl)Cl)CC(C)O1 (stereo not given) the “activity, negative = inhibition” value was 21.1% (inactive).
CC[C@@H]1OC(=O)[C@H](C)[C@H](O[C@@H]2C[C@](C)(OC)[C@H](O)[C@H](C)O2)[C@H](C)[C@H](O[C@@H]2O[C@@H](C)C[C@@H](N(C)C)[C@@H]2O)[C@](C)(O)C[C@H](C)C(=O)[C@H](C)[C@H](O)[C@]1(C)O was tested, and the activity, negative = inhibition was 5.87% [at 25.6 µM] (inactive).
